Many of the other results were omitted from the sample, so the strongest signals are more common in it than they were.
B1: Morniga (Morus nigra) (protein)
chain: MAGTSTNTQTTGTSQTVEVGLWGGPGGNAWDDGSYTGIREINLSHGDAIGAFSVIYDLNGQPFTGPTHPGNEPSFKTVKITLDFPNEFLVSVSGYTGVLPRLATGKDVIRSLTFKTNKKTYGPYGKEEGTPFSLPIENGLIVGFKGRSGFVVDAIGVHLS
B2: Ficolin B (Rattus norvegicus), P57756 (protein)
chain: MVLGSAALFVLSLCVTELTLHAADTCPEVKVLDLEGSNKLTILQGCPGLPGALGPKGEAGAKGDRGESGLPGHPGKAGPTGPKGDRGEKGVRGEKGDTGPSQSCATGPRTCKELLTRGYFLTGWYTIYLPDCRPLTVLCDMDTDGGGWTVFQRRIDGTVDFFRDWTSYKQGFGSQLGEFWLGNDNIHALTTQGTNELRVDLADFDGNHDFAKYSSFQIQGEAEKYKLILGNFLGGGAGDSLTSQNNMLFSTKDQDNDQGSSNCAVRYHGAWWYSDCHTSNLNGLYLRGLHKSYANGVNWKSWKGYNYSYKVSEMKVRLI

Experiments:
Experiment in all cases: glycan array binding signal (z-score within array); higher = stronger binding
Conditions in all cases: glycan notation: IUPAC condensed, linker removed
[1] = biological target: Neu5Ac(a2-3)Gal(b1-3)GlcNAc(b1-6)GalNAc
Summary of the method: (§1)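 The binding signal is a Z-score computed within each array and averaged over linkers. Arrays of the same protein sequence at different concentrations or buffers were also averaged together. Data originate from 3228 arrays in the Consortium for Functional Glycomics database, kept only where the protein sequence was available.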

[2] = biological target: Neu5Ac(a2-3)Gal(b1-4)GlcNAc(b1-2)Man(a1-3)[Neu5Ac(a2-6)Gal(b1-4)GlcNAc(b1-2)Man(a1-6)]Man(b1-4)GlcNAc(b1-4)GlcNAc
Summary of the method: as §1

[3] = biological target: Neu5Ac(a2-3)Gal(b1-4)GlcNAc(b1-3)Gal(b1-3)GlcNAc
Summary of the method: as §1

[4] = biological target: Neu5Ac(a2-3)Gal(b1-4)GlcNAc(b1-3)Gal(b1-4)GlcNAc(b1-3)Gal(b1-4)GlcNAc
Summary of the method: as §1

[5] = biological target: Neu5Ac(a2-6)Gal(b1-4)GlcNAc(b1-2)Man(a1-3)Man(b1-4)GlcNAc(b1-4)GlcNAc
Summary of the method: as §1

[6] = biological target: Neu5Ac(a2-6)Gal(b1-4)GlcNAc(b1-2)Man(a1-6)[Gal(b1-4)GlcNAc(b1-2)Man(a1-3)]Man(b1-4)GlcNAc(b1-4)GlcNAc
Summary of the method: as §1

[7] = biological target: Neu5Ac(a2-6)Gal(b1-4)GlcNAc(b1-2)Man(a1-6)[Man(a1-3)]Man(b1-4)GlcNAc(b1-4)GlcNAc
Summary of the method: as §1

[8] = biological target: Neu5Ac(a2-8)Neu5Ac(a2-8)Neu5Ac(a2-3)Gal(b1-4)Glc
Summary of the method: as §1

[9] = biological target: Fuc(a1-2)Gal(b1-3)GalNAc(b1-4)[Neu5Ac(a2-3)]Gal(b1-4)Glc
Summary of the method: as §1

[10] = biological target: Fuc(a1-2)Gal(b1-3)GlcNAc
Summary of the method: as §1

[11] = biological target: Fuc(a1-2)Gal(b1-4)GlcNAc
Summary of the method: as §1

[12] = biological target: Fuc(a1-2)Gal(b1-4)[Fuc(a1-3)]GlcNAc(b1-3)Gal(b1-4)[Fuc(a1-3)]GlcNAc
Summary of the method: as §1

[13] = biological target: Fuc(a1-3)[Gal(b1-4)]GlcNAc(b1-2)Man(a1-3)[Fuc(a1-3)[Gal(b1-4)]GlcNAc(b1-2)Man(a1-6)]Man(b1-4)GlcNAc(b1-4)GlcNAc
Summary of the method: as §1

[14] = biological target: Gal(a1-4)Gal(b1-4)GlcNAc(b1-3)Gal(b1-4)Glc
Summary of the method: as §1

[15] = biological target: Gal(b1-4)GlcNAc(b1-3)[Gal(b1-4)GlcNAc(b1-6)]Gal(b1-4)GlcNAc
Summary of the method: as §1

[16] = biological target: Gal(b1-4)GlcNAc(b1-6)GalNAc
Summary of the method: as §1

[17] = biological target: Gal3S(b1-4)GlcNAc6S
Summary of the method: as §1

[18] = biological target: GalNAc(b1-3)Gal(a1-4)Gal(b1-4)GlcNAc
Summary of the method: as §1

[19] = biological target: GlcNAc(a1-3)Gal(b1-4)GlcNAc
Summary of the method: as §1

[20] = biological target: GlcNAc(a1-6)Gal(b1-4)GlcNAc
Summary of the method: as §1

[21] = biological target: Kdn(a2-6)Gal(b1-4)GlcNAc
Summary of the method: as §1

[22] = biological target: Man(a1-2)Man(a1-3)[Man(a1-2)Man(a1-6)]Man(a1-6)[Man(a1-2)Man(a1-2)Man(a1-3)]Man(b1-4)GlcNAc(b1-4)GlcNAc
Summary of the method: as §1

[23] = biological target: Man(a1-2)Man(a1-6)[Man(a1-3)]Man(a1-6)[Man(a1-2)Man(a1-2)Man(a1-3)]Man
Summary of the method: as §1

[24] = biological target: Man(a1-2)Man(a1-6)[Man(a1-3)]Man(a1-6)[Man(a1-2)Man(a1-2)Man(a1-3)]Man(b1-4)GlcNAc(b1-4)GlcNAc
Summary of the method: as §1

[25] = biological target: Man(a1-3)[Man(a1-6)]Man
Summary of the method: as §1

[26] = biological target: Man(a1-3)[Man(a1-6)]Man(a1-6)[Man(a1-2)Man(a1-3)]Man(b1-4)GlcNAc(b1-4)GlcNAc
Summary of the method: as §1

[27] = biological target: Neu5Ac(a2-3)Gal(b1-3)[Neu5Ac(a2-3)Gal(b1-4)]GlcNAc
Summary of the method: as §1

[28] = biological target: Neu5Ac(a2-3)Gal(b1-4)GlcNAc(b1-2)Man(a1-3)[GlcNAc(b1-2)Man(b1-4)GlcNAc(b1-2)Man(a1-6)]Man(b1-4)GlcNAc(b1-4)GlcNAc
Summary of the method: as §1

[29] = biological target: Neu5Ac(a2-3)Gal(b1-4)GlcNAc(b1-3)GalNAc
Summary of the method: as §1

[30] = biological target: Neu5Ac(a2-3)Gal(b1-4)[Fuc(a1-3)]GlcNAc(b1-3)Gal
Summary of the method: as §1

[31] = biological target: Neu5Ac(a2-3)Gal(b1-4)[Fuc(a1-3)]GlcNAc(b1-6)[Neu5Ac(a2-3)Gal(b1-3)]GalNAc
Summary of the method: as §1

[32] = biological target: Neu5Ac(a2-6)Gal(b1-4)GlcNAc(b1-3)Gal(b1-3)GlcNAc
Summary of the method: as §1

[33] = biological target: Neu5Ac(a2-6)Gal(b1-4)GlcNAc(b1-3)Gal(b1-4)[Fuc(a1-3)]GlcNAc(b1-3)Gal(b1-4)[Fuc(a1-3)]GlcNAc
Summary of the method: as §1

[34] = biological target: Neu5Ac(a2-8)Neu5Ac
Summary of the method: as §1

[35] = biological target: Neu5Ac(a2-8)Neu5Ac(a2-8)Neu5Ac
Summary of the method: as §1

[36] = biological target: Neu5Ac(b2-6)Gal(b1-4)GlcNAc
Summary of the method: as §1

Row | Binder | glycan array binding signal (z-score) [1] | glycan array binding signal (z-score) [2] | glycan array binding signal (z-score) [3] | glycan array binding signal (z-score) [4] | glycan array binding signal (z-score) [5] | glycan array binding signal (z-score) [6] | glycan array binding signal (z-score) [7] | glycan array binding signal (z-score) [8] | glycan array binding signal (z-score) [9] | glycan array binding signal (z-score) [10] | glycan array binding signal (z-score) [11] | glycan array binding signal (z-score) [12] | glycan array binding signal (z-score) [13] | glycan array binding signal (z-score) [14] | glycan array binding signal (z-score) [15] | glycan array binding signal (z-score) [16] | glycan array binding signal (z-score) [17] | glycan array binding signal (z-score) [18] | glycan array binding signal (z-score) [19] | glycan array binding signal (z-score) [20] | glycan array binding signal (z-score) [21] | glycan array binding signal (z-score) [22] | glycan array binding signal (z-score) [23] | glycan array binding signal (z-score) [24] | glycan array binding signal (z-score) [25] | glycan array binding signal (z-score) [26] | glycan array binding signal (z-score) [27] | glycan array binding signal (z-score) [28] | glycan array binding signal (z-score) [29] | glycan array binding signal (z-score) [30] | glycan array binding signal (z-score) [31] | glycan array binding signal (z-score) [32] | glycan array binding signal (z-score) [33] | glycan array binding signal (z-score) [34] | glycan array binding signal (z-score) [35] | glycan array binding signal (z-score) [36]
1 | B1 | -0.299 | 2.56 | -0.325 | -0.342 | 3.66 | 3.24 | 4.66 | -0.334 | – | – | – | – | – | – | – | – | – | – | – | – | – | – | – | – | – | – | – | – | – | – | – | – | – | – | – | –
2 | B2 | – | – | – | – | – | – | – | – | -0.165 | -0.197 | -0.192 | -0.205 | -0.214 | -0.169 | 1.56 | -0.085 | -0.2 | -0.2 | -0.127 | 0.051 | -0.209 | -0.224 | -0.212 | -0.18 | -0.166 | -0.182 | 3.17 | 5.65 | -0.192 | 0.01 | 0.019 | 0.054 | -0.204 | 3.73 | 2.69 | 8.52

From the supplement of paper PMC8728848
